A selection: hits, their analogues and other compounds. The true share with any hit is near 10%.
JMJD2A Tudor – inhibitors of human JMJD2A Tudor domain. O75164. AlphaScreen JMJD2A-Tudor / H3K4me3 peptide binding. Potency, µM (doses to about 114 µM), for inactives: at the top dose activity change, negative = inhibition, hits mostly inhibitors. 4.4% of 390,000 active. AID 504339; note: potency is the fitted concentration of half-maximal effect; % is set by controls: 0 for no effect and ±100 for the full control effect; nearly all actives have a fitted effect of over 50% in size
G9a inh – inhibitors of human histone lysine methyltransferase G9a; G9a H3K9 monomethylation, AlphaScreen, 2 h; Potency, µM (highest dose often 102 µM), for inactives: at the top dose activity, negative = inhibition, usual class: inhibitors; 8.8% of 350,000 active; note: potency is the fitted concentration of half-maximal effect; % is set by controls: 0 for no effect and ±100 for the full control effect; nearly all actives have a fitted effect of over 75% in size
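Chemiluminescent proximity detection of H3K9 monomethylation, read after 10 min bead incubation in the dark. Reaction: 20 nM G9a, 500 nM biotin-H3K9 peptide, 20 uM SAM cofactor, 2 h, room temperature, following 15 min enzyme-compound preincubation.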
Six1-Eya2 inh – blocks human Six1 binding to Eya2 | 0.56% of 360,000 active | activity change, % (test concentration not listed) | AlphaScreen GST-Six1/His-Eya2 binding, biochemical; stronger effect = lower value; in the data active = activity change below about -65%; inconclusive = mostly about -30% to -63%; note: % is set by controls: 0 for no effect and ±100 for the full control effect
Target sequence (O00167 whole entry, looked up): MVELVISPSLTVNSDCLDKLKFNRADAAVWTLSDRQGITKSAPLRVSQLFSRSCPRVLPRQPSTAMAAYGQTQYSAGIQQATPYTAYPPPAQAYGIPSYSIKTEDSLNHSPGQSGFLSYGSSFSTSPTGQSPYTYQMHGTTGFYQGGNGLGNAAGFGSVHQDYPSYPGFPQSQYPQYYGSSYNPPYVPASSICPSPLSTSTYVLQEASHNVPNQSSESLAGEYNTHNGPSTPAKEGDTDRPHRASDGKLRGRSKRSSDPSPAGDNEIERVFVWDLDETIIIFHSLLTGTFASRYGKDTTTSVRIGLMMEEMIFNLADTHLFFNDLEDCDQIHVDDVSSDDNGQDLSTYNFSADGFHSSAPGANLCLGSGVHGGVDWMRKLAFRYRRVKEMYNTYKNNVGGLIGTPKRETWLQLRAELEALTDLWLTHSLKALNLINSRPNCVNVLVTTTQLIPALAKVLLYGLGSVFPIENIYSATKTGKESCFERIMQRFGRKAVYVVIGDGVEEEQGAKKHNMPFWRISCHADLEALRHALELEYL
Target sequence (Q15475 whole entry, looked up): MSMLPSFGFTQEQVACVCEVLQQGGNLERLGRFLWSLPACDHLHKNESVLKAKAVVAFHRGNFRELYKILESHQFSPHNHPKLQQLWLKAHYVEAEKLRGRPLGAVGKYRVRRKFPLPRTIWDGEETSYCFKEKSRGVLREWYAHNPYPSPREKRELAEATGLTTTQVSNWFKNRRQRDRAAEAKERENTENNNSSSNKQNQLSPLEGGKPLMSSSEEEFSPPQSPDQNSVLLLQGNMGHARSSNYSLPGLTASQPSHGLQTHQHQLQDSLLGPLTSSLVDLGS
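Six1/Eya2 binding was read as AlphaScreen signal after compounds were pinned into GST-Six1 plus His-tagged Eya2 (5X stock 250/500 nM) in pH 8.0 Tris/NaCl/TCEP buffer, beads added, then incubated 1 h, 37 C, dark.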
CtBP-E1A blk – inhibitors of CtBP/E1A interaction | 0.49% of 340,000 active | AID 651724 | activity change, % (no concentration beside the values) | AlphaScreen GST-E1A/His-CtBP binding, 1536-well; stronger effect = lower value; in the data active = activity change below about -65%; inconclusive = mostly about -30% to -63%; note: % is set by controls: 0 for no effect and ±100 for the full control effect
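In 5 uL wells, 23 nL compound meets equimolar GST-E1A and His-CtBP (5X stock 125 nM each) for 2 h, 37 °C. Beads (5X, 50 ug/mL) then 1 h, 37 °C, dark.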
HP1b binding inh – inhibitors of HP1-beta chromodomain binding to methylated histone tails; AlphaScreen HP1-beta / biotin-H3K9me3 peptide binding; Potency, µM (titrated, usually from 114 µM), without a hit: top-dose activity change, negative = inhibition, actives largely listed as inhibitors; 0.56% of 390,000 active; note: potency is the fitted concentration of half-maximal effect; nearly all actives have a fitted effect of over 70% in size
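Compound inhibition of the preformed complex between 50 nM HP1-beta and 50 nM biotinylated H3K9me3 peptide was read by AlphaScreen. Buffer was PBS pH 7.4 with 0.01% Tween-20. Incubations ran 30 min at room temperature, with 10 ug/mL donor/acceptor beads.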
BAZ2B block – inhibitors of human BAZ2B bromodomain; Q9UIF8; AlphaScreen BAZ2B-H3K14Ac peptide displacement; Potency, µM (top dose mostly 114 µM), for inactives: top-dose activity change, negative = inhibition, hits mostly inhibitors; 4.4% of 360,000 active; AID 504333; note: potency is the fitted concentration of half-maximal effect; % is set by controls: 0 for no effect and ±100 for the full control effect; nearly all actives have a fitted effect of over 60% in size
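AlphaScreen displacement: compounds (up to 110uM) incubated 30 min at room temperature with a preformed 50 nM BAZ2B/50 nM biotinylated H3K14Ac peptide complex in PBS pH 7.4 with Tween-20. Donor and acceptor beads at 10 ug/mL final added, 20 min light-protected before reading.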
Active calls of the source: *; [ ] = dose if it differs, or a comment. Unless noted, calls come from the whole dose curve; as a rule, active = well fitted inhibition curve with a large enough effect; inconclusive = small, poorly fitted or top-dose-only effect; inactive = no such curve, though single readings can be large or run the other way.

How did Cc1ccc(/C=C2\C(=N)N3N=C(CC(=O)N4CCCCC4)SC3=NC2=O)cc1 do in these assays?
JMJD2A Tudor: -24%; G9a inh: 14%; Six1-Eya2 inh: 2; CtBP-E1A blk: -14; HP1b binding inh: 31%; BAZ2B block: -15%[57.1 µM]

How did Cc1ccc(C)c(Cn2c(=O)n(CCCCCC(=O)NCc3ccc4c(c3)OCO4)c(=O)c3sccc32)c1 do in these assays?
JMJD2A Tudor: -12%; G9a inh: -4%[59 µM]; HP1b binding inh: 12%; BAZ2B block: -16%

What do the screens show for `Cc1sc2nc3c(SC(C)C(=O)O)cc(C(=O)c4ccccc4O)cn3c(=O)c2c1C` (configuration not stated)?
JMJD2A Tudor: -32%; G9a inh: 50µM*; Six1-Eya2 inh: -20; CtBP-E1A blk: 7; HP1b binding inh: -13%; BAZ2B block: inconclusive

What do the screens show for `COc1ccc(CN2CCN(C(C)C(=O)NC(C)c3ccc(F)cc3)CC2)cc1F` (configuration not stated)?
JMJD2A Tudor: -7%; G9a inh: -2%; Six1-Eya2 inh: -12; CtBP-E1A blk: 6; HP1b binding inh: 23%; BAZ2B block: -4%

Results for C=CCN(C(=O)CSC1=NC(=O)CN1C(C)=O)c1nc(C)c(-c2ccccc2)s1 ?
JMJD2A Tudor: inconclusive; G9a inh: 40µM*; Six1-Eya2 inh: -3; CtBP-E1A blk: 0; HP1b binding inh: 8%; BAZ2B block: 35µM*

How did Cc1cc(F)ccc1S(=O)(=O)Nc1ccc2c(c1)CCCN2C(=O)c1cccs1 do in these assays?
JMJD2A Tudor: -17%; G9a inh: inconclusive; HP1b binding inh: 11%; BAZ2B block: -27%

Results for CCOc1ccc(N2CC(c3nc4ccccc4n3CCCOc3ccccc3)CC2=O)cc1 (configuration not stated) ?
JMJD2A Tudor: -21%; G9a inh: -19%[59 µM]; HP1b binding inh: 38%; BAZ2B block: -20%

Results for Cc1ccccc1-c1cc(C(=O)N2CCCC2)c2ccccc2n1 ?
JMJD2A Tudor: -12%; G9a inh: 40µM*; Six1-Eya2 inh: -3; CtBP-E1A blk: 10; HP1b binding inh: 8%; BAZ2B block: -20%

What do the screens show for `COc1ccc(OCC(O)CN2CCCCCC2)cc1` (configuration not stated)?
JMJD2A Tudor: 4µM*; G9a inh: 8.9µM*; Six1-Eya2 inh: 0; CtBP-E1A blk: 2; HP1b binding inh: inconclusive; BAZ2B block: 50µM*

What do the screens show for `CCN1C(=O)C(CC(=O)Nc2ccc(OC)cc2)N(CCN2CCOCC2)C1=S` (configuration not stated)?
JMJD2A Tudor: -4%; G9a inh: -37%; Six1-Eya2 inh: 4; CtBP-E1A blk: 11; HP1b binding inh: 27%; BAZ2B block: -1%

What do the screens show for `CCCCOc1ccc(NC(=O)CN2CCN(Cc3ccccc3)CC2)cc1`?
JMJD2A Tudor: -16%; G9a inh: 18%; Six1-Eya2 inh: -6; CtBP-E1A blk: 3; HP1b binding inh: 23%; BAZ2B block: -21%

Results for Cc1cccc(NC(=O)c2cccc(C(=O)Nc3cccc(C)c3)n2)c1 ?
JMJD2A Tudor: -21%; Six1-Eya2 inh: 7; CtBP-E1A blk: 1; HP1b binding inh: -3%

How did Cc1ccc(NNC(=O)c2ccno2)c(C)c1 do in these assays?
JMJD2A Tudor: -17%; G9a inh: 0.79µM*; Six1-Eya2 inh: 2; CtBP-E1A blk: 9; HP1b binding inh: 49%; BAZ2B block: -1%

How did NC(=S)N=Nc1ccc(NN=C(N)N)cc1 do in these assays?
JMJD2A Tudor: 11µM*; G9a inh: inconclusive; Six1-Eya2 inh: -1; CtBP-E1A blk: -21; HP1b binding inh: 4µM*; BAZ2B block: 40µM*

How did CC(=O)[O][Al][O]C(C)=O do in these assays?
G9a inh: 31%[59 µM]

Results for CC(=O)c1c(C)[nH]c(C(=O)Nc2ccc(Cl)cc2)c1C ?
JMJD2A Tudor: -12%; G9a inh: 17%; Six1-Eya2 inh: 8; CtBP-E1A blk: 16; HP1b binding inh: 23%; BAZ2B block: -1%

What do the screens show for `Cc1cc(C(=O)O)ccc1-n1c(C)cc(/C=C2\SC(=O)NC2=O)c1C`?
JMJD2A Tudor: -18%; G9a inh: inconclusive; Six1-Eya2 inh: -13; CtBP-E1A blk: -10; HP1b binding inh: 31%; BAZ2B block: -30%

Results for O=C(NN1C(=O)/C(=C/c2ccc(O)cc2)SC1=S)c1cccc(O)c1 ?
JMJD2A Tudor: inconclusive; G9a inh: 45µM*; Six1-Eya2 inh: -1; HP1b binding inh: -15%; BAZ2B block: inconclusive

Results for CC(N)c1csc(Nc2cc(Oc3ccccc3)ncn2)n1 (configuration not stated) ?
Six1-Eya2 inh: inconclusive; CtBP-E1A blk: -68*

How did Cc1ccc(-c2c(C)n([O-])c3c([n+]2=O)CCCC3)cc1 do in these assays?
JMJD2A Tudor: 56µM*; G9a inh: -16%[59 µM]; Six1-Eya2 inh: 7; CtBP-E1A blk: 12; HP1b binding inh: 2%; BAZ2B block: -8%

What do the screens show for `COc1ccc(C(=O)n2nc(-c3ccco3)nc2N)cc1`?
JMJD2A Tudor: inconclusive; G9a inh: 18µM*; Six1-Eya2 inh: 0; CtBP-E1A blk: -2; HP1b binding inh: -12%; BAZ2B block: -10%

How did CC(=O)Nc1ccc(C(=O)Nc2nc(-c3ccccn3)cs2)cc1 do in these assays?
JMJD2A Tudor: 56µM*; G9a inh: inconclusive; Six1-Eya2 inh: -81*; CtBP-E1A blk: -91*; HP1b binding inh: 28%; BAZ2B block: 5.6µM*

What do the screens show for `Cc1ccc(S(=O)(=O)N2CCN(Cc3cc(Br)ccc3O)CC2)cc1`?
JMJD2A Tudor: -15%; G9a inh: -32%[59 µM]; HP1b binding inh: 24%; BAZ2B block: -2%

Results for COc1ccc(OC)c(Nc2nc(-c3sc(NC(=O)c4ccccc4)nc3C)cs2)c1 ?
G9a inh: 31%[12.7 µM]; BAZ2B block: -34%

How did Cc1c(C(=O)N2CCC(C)CC2)c(S(=O)(=O)Nc2cccc(C(F)(F)F)c2)c(C)n1C do in these assays?
JMJD2A Tudor: -6%; G9a inh: -3%[12.7 µM]; HP1b binding inh: 22%; BAZ2B block: -29%

Results for CCN(CC)CCN(C(=O)c1ccco1)c1nc2ccc(F)cc2s1 ?
JMJD2A Tudor: -4%; G9a inh: -27%[59 µM]; HP1b binding inh: 41%; BAZ2B block: 3%

What do the screens show for `Cc1ccc(-c2nn3c(=O)cc(CN4CCN(C(=O)Nc5cc(Cl)ccc5C)CC4)nc3s2)cc1`?
JMJD2A Tudor: -15%; G9a inh: 5%[59 µM]; HP1b binding inh: 17%[57 µM]; BAZ2B block: 12%
